Measured values taken from the supplement of paper PMC11732987, “Enantioselective OTUD7B fragment discovery through chemoproteomics screening and high-throughput optimisation” (Communications Chemistry, 2025).

Legend:
Assay in all cases: log2 ratio of Biotin-Ahx-Ub-VS probe labelling (fragment/DMSO); higher = less target engagement (more negative = stronger competition), active = hit call of the paper (q ≤ 0.05, log2 ratio ≤ -1)
Conditions in all cases: compound concentration: 200 uM; treatment time: 3 h
USP42 = target: T1, USP42 (UniProt Q9H9J4)
T1 sequence (whole entry): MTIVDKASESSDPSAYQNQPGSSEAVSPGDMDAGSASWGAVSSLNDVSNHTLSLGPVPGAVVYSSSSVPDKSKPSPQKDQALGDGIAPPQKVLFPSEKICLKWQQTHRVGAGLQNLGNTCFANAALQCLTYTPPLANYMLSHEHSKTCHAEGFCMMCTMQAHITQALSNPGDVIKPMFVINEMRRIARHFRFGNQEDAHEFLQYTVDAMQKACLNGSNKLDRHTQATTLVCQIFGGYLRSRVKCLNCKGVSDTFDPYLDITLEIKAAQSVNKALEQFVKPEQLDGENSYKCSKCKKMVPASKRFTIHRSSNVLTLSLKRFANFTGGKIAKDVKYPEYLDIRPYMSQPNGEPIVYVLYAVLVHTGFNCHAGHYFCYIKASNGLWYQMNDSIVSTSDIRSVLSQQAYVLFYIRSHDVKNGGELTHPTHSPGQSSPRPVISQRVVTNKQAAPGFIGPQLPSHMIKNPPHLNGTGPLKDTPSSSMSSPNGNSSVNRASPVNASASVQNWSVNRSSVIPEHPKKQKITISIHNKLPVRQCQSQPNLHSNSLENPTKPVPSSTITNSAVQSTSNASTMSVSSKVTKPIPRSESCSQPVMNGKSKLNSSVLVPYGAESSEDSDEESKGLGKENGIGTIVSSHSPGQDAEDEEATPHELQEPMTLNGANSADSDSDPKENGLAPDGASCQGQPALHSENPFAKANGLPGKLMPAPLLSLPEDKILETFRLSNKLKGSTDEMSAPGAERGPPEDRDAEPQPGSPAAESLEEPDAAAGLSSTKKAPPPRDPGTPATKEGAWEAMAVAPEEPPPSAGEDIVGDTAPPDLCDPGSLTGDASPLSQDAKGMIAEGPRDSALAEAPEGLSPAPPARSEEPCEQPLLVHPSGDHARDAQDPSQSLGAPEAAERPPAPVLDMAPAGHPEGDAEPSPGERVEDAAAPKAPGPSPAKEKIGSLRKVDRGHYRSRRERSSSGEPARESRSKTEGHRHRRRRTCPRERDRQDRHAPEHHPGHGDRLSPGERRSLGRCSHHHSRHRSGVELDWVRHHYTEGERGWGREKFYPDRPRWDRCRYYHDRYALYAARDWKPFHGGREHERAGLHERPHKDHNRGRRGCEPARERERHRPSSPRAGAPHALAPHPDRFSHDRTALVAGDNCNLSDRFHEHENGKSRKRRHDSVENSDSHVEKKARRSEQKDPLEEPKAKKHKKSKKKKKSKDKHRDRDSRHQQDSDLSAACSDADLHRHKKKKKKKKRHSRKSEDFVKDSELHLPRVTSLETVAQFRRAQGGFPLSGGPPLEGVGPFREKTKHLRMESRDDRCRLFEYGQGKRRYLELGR
Summary of the method: (§1)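 Triplicate samples of HEK293T lysate, 495 µg each, received fragment at 200 µM or vehicle for 3 h, followed by Biotin-Ahx-Ub-VS (0.5 µM final) for 1 h. After NeutrAvidin enrichment of labelled DUBs and LysC/trypsin digestion, peptides were run by diaPASEF LC-MS/MS. The values are average log2 fragment/vehicle ratios from global-median-normalised Spectronaut label-free quantities, tested by unpaired t-test on proteins having ≥2 unique peptides.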

USP46 = USP46 (UniProt P62068)
Chain of USP46 (P62068 whole entry): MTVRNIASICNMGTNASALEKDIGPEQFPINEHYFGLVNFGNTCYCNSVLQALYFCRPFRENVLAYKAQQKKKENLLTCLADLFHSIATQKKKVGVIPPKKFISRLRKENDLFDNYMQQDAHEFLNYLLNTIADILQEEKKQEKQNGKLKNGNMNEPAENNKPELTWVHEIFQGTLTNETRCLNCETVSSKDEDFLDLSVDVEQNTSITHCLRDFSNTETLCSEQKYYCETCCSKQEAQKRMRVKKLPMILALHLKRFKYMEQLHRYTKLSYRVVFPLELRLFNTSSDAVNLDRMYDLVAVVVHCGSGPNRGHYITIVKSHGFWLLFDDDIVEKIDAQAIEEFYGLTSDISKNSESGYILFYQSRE
Summary of the method: as §1

USP47 = target: T2, USP47 (UniProt Q96K76)
T2 sequence (whole entry): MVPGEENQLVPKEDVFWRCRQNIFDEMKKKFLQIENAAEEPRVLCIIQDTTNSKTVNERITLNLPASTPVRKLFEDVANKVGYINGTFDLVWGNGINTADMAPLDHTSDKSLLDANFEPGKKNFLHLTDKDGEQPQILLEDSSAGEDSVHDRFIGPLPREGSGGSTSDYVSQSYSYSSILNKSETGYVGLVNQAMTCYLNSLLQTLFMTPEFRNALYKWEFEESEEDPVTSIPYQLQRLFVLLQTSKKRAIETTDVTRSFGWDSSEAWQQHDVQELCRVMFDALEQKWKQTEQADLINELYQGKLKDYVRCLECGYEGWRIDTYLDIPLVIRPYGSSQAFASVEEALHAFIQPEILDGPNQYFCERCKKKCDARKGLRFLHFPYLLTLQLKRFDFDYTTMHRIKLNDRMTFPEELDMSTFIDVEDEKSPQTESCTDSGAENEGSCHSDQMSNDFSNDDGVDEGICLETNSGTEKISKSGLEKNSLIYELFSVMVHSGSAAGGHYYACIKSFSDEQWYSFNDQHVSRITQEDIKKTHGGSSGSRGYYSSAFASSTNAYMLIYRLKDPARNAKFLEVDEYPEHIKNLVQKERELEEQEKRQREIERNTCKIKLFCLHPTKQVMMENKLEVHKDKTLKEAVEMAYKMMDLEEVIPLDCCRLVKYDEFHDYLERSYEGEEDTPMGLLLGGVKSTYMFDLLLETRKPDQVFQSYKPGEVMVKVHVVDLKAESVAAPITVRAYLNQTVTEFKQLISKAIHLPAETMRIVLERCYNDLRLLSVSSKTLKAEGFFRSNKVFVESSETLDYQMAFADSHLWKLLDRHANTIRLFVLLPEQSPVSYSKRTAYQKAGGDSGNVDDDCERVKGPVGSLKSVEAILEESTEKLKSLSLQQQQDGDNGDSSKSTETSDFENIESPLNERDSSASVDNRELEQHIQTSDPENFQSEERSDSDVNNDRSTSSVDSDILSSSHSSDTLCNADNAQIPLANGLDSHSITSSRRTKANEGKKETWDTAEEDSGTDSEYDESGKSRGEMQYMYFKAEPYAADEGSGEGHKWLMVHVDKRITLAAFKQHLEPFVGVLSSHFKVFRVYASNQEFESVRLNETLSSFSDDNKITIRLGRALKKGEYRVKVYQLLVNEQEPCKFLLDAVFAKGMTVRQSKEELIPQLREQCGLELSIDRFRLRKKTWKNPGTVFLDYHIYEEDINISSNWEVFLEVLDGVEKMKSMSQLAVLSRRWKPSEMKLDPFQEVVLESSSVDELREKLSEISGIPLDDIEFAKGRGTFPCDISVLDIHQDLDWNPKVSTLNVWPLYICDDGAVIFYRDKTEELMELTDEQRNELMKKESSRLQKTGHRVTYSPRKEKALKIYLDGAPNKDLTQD
Summary of the method: as §1

USP48 = target: T3, USP48 (UniProt Q86UV5)
T3 sequence (whole entry): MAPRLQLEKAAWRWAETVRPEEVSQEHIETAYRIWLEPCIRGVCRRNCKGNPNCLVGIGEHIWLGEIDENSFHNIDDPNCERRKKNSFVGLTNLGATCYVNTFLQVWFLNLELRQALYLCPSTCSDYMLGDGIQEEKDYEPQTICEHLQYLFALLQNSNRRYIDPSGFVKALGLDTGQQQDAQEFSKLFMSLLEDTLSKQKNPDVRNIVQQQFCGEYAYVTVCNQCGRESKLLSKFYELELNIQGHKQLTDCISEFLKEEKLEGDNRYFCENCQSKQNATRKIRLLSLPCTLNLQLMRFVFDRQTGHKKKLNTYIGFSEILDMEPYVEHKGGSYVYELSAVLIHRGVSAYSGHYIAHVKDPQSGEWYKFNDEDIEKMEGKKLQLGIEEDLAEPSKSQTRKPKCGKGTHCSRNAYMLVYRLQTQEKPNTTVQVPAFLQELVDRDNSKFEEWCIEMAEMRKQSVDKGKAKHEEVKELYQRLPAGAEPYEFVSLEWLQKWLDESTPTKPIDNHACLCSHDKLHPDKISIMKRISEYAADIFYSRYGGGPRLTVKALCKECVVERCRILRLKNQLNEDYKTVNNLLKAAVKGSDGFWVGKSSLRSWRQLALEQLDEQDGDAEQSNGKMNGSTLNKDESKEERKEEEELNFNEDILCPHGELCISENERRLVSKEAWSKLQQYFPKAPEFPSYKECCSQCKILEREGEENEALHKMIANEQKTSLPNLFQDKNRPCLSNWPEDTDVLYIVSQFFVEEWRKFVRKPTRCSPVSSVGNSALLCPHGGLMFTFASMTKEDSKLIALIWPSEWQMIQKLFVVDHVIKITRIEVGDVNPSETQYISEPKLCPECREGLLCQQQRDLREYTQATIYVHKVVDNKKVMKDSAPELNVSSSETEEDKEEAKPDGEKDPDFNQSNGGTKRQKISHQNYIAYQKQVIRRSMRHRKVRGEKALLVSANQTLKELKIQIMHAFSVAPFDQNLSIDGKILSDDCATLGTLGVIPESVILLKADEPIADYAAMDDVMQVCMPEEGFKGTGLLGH
Summary of the method: as §1

USP5 = target: T4, USP5 (UniProt P45974)
T4 sequence (whole entry): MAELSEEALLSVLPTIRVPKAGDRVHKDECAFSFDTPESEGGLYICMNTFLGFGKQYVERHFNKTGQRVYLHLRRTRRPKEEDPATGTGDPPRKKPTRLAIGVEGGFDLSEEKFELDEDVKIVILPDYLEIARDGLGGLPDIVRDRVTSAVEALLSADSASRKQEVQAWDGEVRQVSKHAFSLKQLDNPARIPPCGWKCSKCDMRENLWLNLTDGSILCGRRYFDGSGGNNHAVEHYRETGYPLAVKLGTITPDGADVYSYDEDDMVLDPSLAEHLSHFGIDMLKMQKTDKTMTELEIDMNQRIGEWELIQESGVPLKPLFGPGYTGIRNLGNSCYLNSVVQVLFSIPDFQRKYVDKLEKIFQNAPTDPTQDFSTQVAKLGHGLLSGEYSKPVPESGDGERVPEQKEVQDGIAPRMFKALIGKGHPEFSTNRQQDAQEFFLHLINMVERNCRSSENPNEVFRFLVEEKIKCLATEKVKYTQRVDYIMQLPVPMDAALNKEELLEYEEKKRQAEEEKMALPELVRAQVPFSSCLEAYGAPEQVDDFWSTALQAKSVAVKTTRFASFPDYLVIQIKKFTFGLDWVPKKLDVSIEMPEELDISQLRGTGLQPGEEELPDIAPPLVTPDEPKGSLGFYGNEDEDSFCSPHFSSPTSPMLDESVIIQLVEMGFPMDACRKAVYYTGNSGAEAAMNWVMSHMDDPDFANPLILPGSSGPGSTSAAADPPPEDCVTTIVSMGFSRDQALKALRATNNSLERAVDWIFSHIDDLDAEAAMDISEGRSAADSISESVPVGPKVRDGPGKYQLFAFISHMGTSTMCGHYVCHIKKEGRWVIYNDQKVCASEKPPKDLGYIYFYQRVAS
Summary of the method: as §1

USP54 = USP54 (UniProt Q70EL1)
Chain of USP54 (Q70EL1 whole entry): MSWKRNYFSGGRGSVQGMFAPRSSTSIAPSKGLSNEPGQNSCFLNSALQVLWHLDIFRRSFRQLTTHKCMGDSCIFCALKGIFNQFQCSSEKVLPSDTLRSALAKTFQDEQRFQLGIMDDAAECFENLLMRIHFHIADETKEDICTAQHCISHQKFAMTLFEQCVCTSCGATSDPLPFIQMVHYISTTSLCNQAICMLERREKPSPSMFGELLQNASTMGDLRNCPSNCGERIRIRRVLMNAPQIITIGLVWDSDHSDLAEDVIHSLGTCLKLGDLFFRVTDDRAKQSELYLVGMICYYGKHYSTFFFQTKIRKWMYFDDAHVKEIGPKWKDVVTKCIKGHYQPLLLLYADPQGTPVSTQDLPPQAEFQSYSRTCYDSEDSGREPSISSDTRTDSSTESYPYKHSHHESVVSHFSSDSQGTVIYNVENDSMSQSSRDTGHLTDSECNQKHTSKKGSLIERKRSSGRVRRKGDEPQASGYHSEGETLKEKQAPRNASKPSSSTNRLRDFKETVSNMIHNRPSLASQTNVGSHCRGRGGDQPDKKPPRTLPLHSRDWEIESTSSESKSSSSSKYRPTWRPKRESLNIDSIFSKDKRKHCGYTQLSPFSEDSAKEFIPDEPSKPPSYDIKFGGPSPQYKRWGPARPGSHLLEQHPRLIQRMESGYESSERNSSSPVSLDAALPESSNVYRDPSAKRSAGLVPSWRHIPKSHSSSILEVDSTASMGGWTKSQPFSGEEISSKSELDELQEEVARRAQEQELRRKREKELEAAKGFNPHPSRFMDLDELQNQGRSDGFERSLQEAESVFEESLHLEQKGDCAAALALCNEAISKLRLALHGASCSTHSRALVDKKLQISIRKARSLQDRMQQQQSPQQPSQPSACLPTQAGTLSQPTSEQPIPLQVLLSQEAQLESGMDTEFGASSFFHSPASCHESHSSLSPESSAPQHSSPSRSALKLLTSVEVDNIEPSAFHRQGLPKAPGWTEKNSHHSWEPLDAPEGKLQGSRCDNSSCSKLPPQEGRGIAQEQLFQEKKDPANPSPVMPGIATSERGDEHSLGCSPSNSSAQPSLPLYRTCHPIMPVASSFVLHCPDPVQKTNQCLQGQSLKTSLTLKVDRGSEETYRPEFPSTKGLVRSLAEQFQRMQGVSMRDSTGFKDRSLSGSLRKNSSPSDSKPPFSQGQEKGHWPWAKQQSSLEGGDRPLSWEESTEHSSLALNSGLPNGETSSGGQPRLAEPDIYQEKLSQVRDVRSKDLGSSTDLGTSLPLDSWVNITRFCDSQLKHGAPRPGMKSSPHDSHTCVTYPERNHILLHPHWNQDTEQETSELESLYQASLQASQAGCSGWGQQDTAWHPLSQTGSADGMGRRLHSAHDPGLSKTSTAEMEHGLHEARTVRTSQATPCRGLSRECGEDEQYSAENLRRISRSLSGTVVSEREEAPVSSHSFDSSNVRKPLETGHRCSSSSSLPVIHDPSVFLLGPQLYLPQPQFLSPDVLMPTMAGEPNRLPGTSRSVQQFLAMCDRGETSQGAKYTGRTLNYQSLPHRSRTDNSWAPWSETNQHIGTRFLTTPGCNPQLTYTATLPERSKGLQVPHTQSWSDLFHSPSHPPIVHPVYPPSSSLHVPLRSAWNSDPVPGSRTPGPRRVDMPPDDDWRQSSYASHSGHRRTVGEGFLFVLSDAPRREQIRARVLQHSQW
Summary of the method: as §1

USP7 = USP7 (UniProt Q93009)
Chain of USP7 (Q93009 whole entry, looked up): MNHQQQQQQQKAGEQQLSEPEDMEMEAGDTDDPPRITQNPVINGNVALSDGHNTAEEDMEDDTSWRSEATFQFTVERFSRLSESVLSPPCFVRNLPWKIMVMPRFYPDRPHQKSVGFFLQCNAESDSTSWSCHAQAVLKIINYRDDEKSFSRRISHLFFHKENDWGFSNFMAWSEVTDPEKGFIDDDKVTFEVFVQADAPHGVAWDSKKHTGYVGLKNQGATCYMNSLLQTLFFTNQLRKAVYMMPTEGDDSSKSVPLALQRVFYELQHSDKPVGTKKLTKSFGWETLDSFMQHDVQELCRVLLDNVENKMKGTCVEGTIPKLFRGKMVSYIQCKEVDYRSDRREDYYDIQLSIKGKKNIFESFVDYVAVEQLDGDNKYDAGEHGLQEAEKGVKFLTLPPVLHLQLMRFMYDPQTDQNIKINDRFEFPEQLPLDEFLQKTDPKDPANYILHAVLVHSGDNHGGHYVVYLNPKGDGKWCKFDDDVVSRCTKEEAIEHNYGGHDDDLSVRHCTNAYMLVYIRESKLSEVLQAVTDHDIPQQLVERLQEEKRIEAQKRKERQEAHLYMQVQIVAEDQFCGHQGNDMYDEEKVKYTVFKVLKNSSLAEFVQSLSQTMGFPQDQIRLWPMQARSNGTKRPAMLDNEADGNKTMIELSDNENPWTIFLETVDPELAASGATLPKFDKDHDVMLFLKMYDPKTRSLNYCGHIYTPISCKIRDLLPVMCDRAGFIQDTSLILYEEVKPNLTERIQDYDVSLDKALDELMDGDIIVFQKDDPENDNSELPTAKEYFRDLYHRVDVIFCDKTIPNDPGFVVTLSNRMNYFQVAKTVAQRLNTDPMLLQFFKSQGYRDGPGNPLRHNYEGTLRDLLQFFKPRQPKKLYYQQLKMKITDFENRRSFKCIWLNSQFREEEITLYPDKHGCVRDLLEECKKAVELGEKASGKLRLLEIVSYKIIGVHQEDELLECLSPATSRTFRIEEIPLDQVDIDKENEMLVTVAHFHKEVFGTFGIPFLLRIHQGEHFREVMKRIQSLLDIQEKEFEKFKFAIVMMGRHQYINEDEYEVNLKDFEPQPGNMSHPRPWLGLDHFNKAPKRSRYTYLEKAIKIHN
Summary of the method: as §1

USP8 = target: T5, USP8 (UniProt P40818)
T5 sequence (whole entry): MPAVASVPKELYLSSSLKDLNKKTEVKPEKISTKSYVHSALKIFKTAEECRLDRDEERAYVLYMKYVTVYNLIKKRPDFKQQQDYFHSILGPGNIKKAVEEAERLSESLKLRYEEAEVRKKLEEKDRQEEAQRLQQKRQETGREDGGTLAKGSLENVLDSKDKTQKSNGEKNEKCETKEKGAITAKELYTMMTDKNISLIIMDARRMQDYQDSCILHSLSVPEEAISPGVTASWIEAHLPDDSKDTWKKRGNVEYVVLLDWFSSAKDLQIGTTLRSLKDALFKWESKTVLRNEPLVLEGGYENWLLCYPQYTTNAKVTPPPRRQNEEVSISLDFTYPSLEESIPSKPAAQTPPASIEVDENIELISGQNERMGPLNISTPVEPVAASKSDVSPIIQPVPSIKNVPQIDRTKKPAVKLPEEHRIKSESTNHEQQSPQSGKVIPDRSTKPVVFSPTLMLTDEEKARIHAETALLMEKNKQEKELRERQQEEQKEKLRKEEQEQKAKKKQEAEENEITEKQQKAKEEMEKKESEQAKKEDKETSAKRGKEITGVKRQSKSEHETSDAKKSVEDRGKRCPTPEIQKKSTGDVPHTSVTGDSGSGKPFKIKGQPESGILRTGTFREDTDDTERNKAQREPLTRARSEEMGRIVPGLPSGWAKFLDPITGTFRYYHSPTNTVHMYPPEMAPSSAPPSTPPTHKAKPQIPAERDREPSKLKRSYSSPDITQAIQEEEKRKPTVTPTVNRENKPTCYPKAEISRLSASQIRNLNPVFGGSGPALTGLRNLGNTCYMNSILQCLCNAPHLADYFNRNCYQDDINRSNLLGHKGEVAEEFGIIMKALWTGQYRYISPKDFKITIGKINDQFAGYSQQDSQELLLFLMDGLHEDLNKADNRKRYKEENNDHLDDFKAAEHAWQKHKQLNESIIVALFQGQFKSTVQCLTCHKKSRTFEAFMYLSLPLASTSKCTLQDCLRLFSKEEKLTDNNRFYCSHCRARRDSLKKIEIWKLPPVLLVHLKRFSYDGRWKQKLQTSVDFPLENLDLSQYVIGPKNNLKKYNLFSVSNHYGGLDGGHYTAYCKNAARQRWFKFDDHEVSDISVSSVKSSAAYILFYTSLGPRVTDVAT
Summary of the method: as §1

USP9X = USP9X (UniProt Q93008)
Summary of the method: as §1

UniProt O00487 = target: UniProt O00487
Chain of UniProt O00487 (O00487 whole entry): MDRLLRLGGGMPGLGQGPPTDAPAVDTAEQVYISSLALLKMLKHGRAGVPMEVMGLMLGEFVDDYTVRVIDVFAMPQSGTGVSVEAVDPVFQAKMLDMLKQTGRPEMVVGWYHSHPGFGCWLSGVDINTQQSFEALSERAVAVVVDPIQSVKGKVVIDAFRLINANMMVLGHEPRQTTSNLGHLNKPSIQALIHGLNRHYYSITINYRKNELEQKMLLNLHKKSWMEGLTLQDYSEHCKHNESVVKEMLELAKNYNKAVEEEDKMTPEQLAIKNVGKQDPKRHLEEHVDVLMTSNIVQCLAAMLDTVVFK
Summary of the method: as §1

Measured: log2 ratio of Biotin-Ahx-Ub-VS probe labelling

Cc1ccc(C)c(Oc2ccc(CNC(=O)CCl)cn2)c1.Cl
inactive: USP42 -0.119 | USP46 0.00613 | USP47 -0.424 | USP48 -0.619 | USP5 -0.165 | USP54 0.136 | USP7 -0.376 | USP8 -0.519 | USP9X -0.677 | UniProt O00487 -0.0677
